# Laboratory results published in PubChem BioAssay.
# The source made the active and inactive calls. The rule behind the calls is not given here.
# Target: Pantothenate synthetase (Mycobacterium tuberculosis (strain ATCC 25618 / H37Rv)) (UniProt P9WIL5)
# Assay: Recombinant Mtb pantothenate synthetase (PanC) inhibitors, coupled enzyme, confirmatory (AID 375);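 note: 0% = full reaction with vehicle and 100% = no enzyme background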
# Settings: coupled enzyme assay; at 10 µM, hits give high values
# Sequence of Pantothenate synthetase (Mycobacterium tuberculosis (strain ATCC 25618 / H37Rv)) (P9WIL5 whole entry, looked up): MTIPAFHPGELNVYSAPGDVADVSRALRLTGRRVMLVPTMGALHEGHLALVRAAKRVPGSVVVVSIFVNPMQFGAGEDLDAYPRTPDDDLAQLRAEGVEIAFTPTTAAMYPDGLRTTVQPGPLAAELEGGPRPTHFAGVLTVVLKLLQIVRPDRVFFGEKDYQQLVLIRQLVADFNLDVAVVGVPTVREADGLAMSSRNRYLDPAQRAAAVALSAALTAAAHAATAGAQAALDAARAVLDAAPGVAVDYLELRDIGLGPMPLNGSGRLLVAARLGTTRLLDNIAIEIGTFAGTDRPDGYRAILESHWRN
row,Compound,inhibition
1,Cc1ccc(S(=O)(=O)NCCCCC(NC(=O)OC(C)(C)C)C(=O)O)cc1 (stereo not given) (tested in a mixture with another compound),0% (inactive)
2,CCCN1CCN(C(=O)Cn2c(=O)oc3cc(S(=O)(=O)NCc4ccccc4)ccc32)CC1,3% (inactive)
3,COc1ccc(-c2nc(C#N)c(N3CCOCC3)o2)cc1OC,0% (inactive)
4,COc1ccc(OC)c(C2CC(=O)NC(SC)=C2C#N)c1 (stereo not given),5% (inactive)
5,C=CCn1c(SCC(=O)c2ccccc2)nnc1-c1ccc2c(c1)OCO2,0% (inactive)
6,COC(=O)CN1C(=O)C(O)(CC(=O)c2ccc(C)cc2)c2cc(Br)ccc21 (stereo not given),2% (inactive)
7,CCn1c(C)nc2cc(C(=O)OCCC(F)(F)F)ccc21,0% (inactive)
8,Cc1ccc(OCCN2CCN(C(=O)CCC(=O)Nc3nnc(C)s3)CC2)cc1,1% (inactive)
9,CCC1CCCN1Cn1cnc2c([nH]c3ccc(OC)cc32)c1=O (stereo not given),1% (inactive)
10,Cc1cc(NC(=O)CCCN2C(=O)c3cccnc3C2=O)no1,0% (inactive)
11,CS(=O)(=O)N1CCCC(C(=O)N2CCOCC2)C1 (stereo not given),6% (inactive)
12,CCn1c(=N)n(CC(O)COc2cccc(C)c2)c2ccccc21 (stereo not given),4% (inactive)
13,O=C(COC(=O)C1(c2ccccc2F)CCCC1)NC1CCS(=O)(=O)C1 (stereo not given),3% (inactive)
14,COC(=O)C(C)Sc1nnc2n(-c3cccc(C)c3)c(=O)c3c4c(sc3n12)CCCC4 (stereo not given),1% (inactive)
15,FC(F)Oc1ccc(-c2csc(Cc3nnc4n3CCCCC4)n2)cc1,0% (inactive)
16,Cc1occc1C(=O)Nc1nnc(C2CCCCC2)s1,0% (inactive)
17,Cc1ccc(C)c(N2CCN(C(=O)CCCn3c(=S)[nH]c4cc5c(cc4c3=O)OCO5)CC2)c1,0% (inactive)
18,c1ccc(C2(Cn3ccc4ccccc43)OCCO2)cc1,0% (inactive)
19,CCOC(=O)N1CCC(NC(=O)C2CCC(Cn3c(=O)[nH]c4ccccc4c3=O)CC2)CC1 (stereo not given),9% (inactive)
20,N#CC1=C(N)SC(N)=C(C#N)C1CCc1ccccc1,8% (inactive)

row,Compound,inhibition
1,Cc1cc(NC(=O)NC(=O)c2cccc(OC(F)(F)C(F)F)c2)n[nH]1,3% (inactive)
2,CC1=C(C(=O)NCc2ccco2)C2(CCC(C)CC2)OC1=O (stereo not given),4% (inactive)
3,CCOCCn1c(CN2CCC(Cc3ccccc3)CC2)nc2c1c(=O)n(C)c(=O)n2C,0% (inactive)
4,N#Cc1c2n(c(=O)[nH]c1=O)CCCCC2,0% (inactive)
5,COc1cc2c(cc1OC)-c1cc(Nc3ccc4c(c3)OCCO4)nc(=O)n1CC2,2% (inactive)
6,Cc1noc(/C=C/N(C)C)c1S(=O)(=O)N1CCCC(C(=O)N2CCCCC2)C1 (stereo not given),7% (inactive)
7,O=C(Nc1ccc(N2CCOCC2)cc1)C1CC1,0% (inactive)
8,O=C(NCC(=O)N(Cc1cccs1)C(C(=O)NC1CCCC1)c1ccncc1)c1ccco1 (stereo not given),4% (inactive)
9,COc1cc(C2C(C#N)=C(N)OC3=C2C(=O)CCC3)ccc1OC(=O)N1CCOCC1 (stereo not given),0% (inactive)
10,CN1CCN(C(=O)c2cnn3c(C(F)F)cc(C4CC4)nc23)CC1,6% (inactive)
11,COc1ccc(CN(C(=O)c2oc3ccccc3c2C)C2CCS(=O)(=O)C2)cc1 (stereo not given),0% (inactive)
12,CC1=Nn2c(nnc2-c2ccc(F)cc2)SC1,0% (inactive)
13,COc1ccc(NC(=O)CSc2nnc(-c3ccncc3)n2CC2CCCO2)c(OC)c1 (stereo not given),4% (inactive)
14,Cc1n[nH]c(C)c1S(=O)(=O)N1CCN(c2ccccn2)CC1,2% (inactive)
15,C=C(C)COc1ccc(-c2nc(N)ncc2Oc2ccccc2OCC)c(O)c1,1% (inactive)
16,Cc1nnc(SCC(=O)NCc2ccccc2)s1,0% (inactive)
17,Oc1c(Cl)cc(Cl)cc1Sc1cc(Cl)cc(Cl)c1O,0% (inactive)
18,CCc1nc(C)c(C#N)c2cc(OC)c(OC)cc12,0% (inactive)
19,CC(C)CNC(=O)c1ccccc1NC(=O)c1ccc(CN2CCOCC2)cc1,3% (inactive)
20,O=C1OCc2cc(NC(=O)C3CCCO3)ccc21 (stereo not given),5% (inactive)
